Laboratory results taken from PubChem BioAssay AID1159580 (chemical genetic matrix, 2015).
Values joined by “and” are separate entries in the source; they are usually repeats but may differ in a detail not shown here. Equal values may be shown once. Screen size: about 5,500 compounds; about 2,000 (36%) were called active. Inconclusive results (about 18%) are left out. Cut-off read from the data, not from the text of the source: active = normalized growth mostly below about 0.91 (no sharp cut-off); inconclusive = no clear call, values can overlap the other calls; inactive = mostly above about 0.92. The list shows a part of the results.

Experiment: chemical genetic growth profiling, strain panel (AID 1159580);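 note: tested at 20 µM; growth read once vehicle control cultures reached saturation at 30 °C; 1 = growth at the plate median or of vehicle wells; lower values mean less growth of the strain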
Details: S. cerevisiae deletion strains, growth OD

Measured: normalized growth

Cc1cc(C(C)(C)C)cc(C)c1CC1=NCCN1
inactive: locus YAL013W, strain DEP1, hits give low values 1.02 and 0.999 | locus YAL021C, strain ccr4, hits give low values 0.987 | locus YAL026C, strain drs2, hits give low values 0.986 | locus YAL030W, strain snc1, hits give low values 1 | locus YAL040C, strain CLN3, hits give low values 0.976 | locus YBL061C, strain skt5, hits give low values 0.999 | locus YBR009C, strain hhf1, hits give low values 0.957 | locus YBR021W, strain FUR4, hits give low values 1.02 | locus YBR023C, strain chs3, hits give low values 1.01 | locus YBR171W, strain sec66, hits give low values 1.01 | locus YBR229C, strain ROT2, hits give low values 1.01 | locus YBR231C, strain swc5, hits give low values 1 | locus YBR279W, strain paf1, hits give low values 0.993 | locus YCL011C, strain gbp2, hits give low values 0.988 | locus YCL016C, strain dcc1, hits give low values 0.99 | locus YCL029C, strain bik1, hits give low values 1.01 | locus YCL061C, strain MRC1 (second series), hits give low values 0.999 | locus YCL061C, strain MRC1, hits give low values 1.02 | locus YCL069W, strain vba3, hits give low values 1 | locus YCR088W, strain abp1, hits give low values 0.996 | locus YDL005C, strain med2, hits give low values 1.01 | locus YDL035C, strain GPR1, hits give low values 1.03 | locus YDL040C, strain nat1, hits give low values 1 | locus YDL074C, strain BRE1, hits give low values 1.02 | locus YDL101C, strain DUN1, hits give low values 1.01 | locus YDL134C, strain PPH21, hits give low values 1.02 | locus YDL185W, strain tfp1, hits give low values 1.01 | locus YDL192W, strain arf1, hits give low values 1.01 | locus YDR001C, strain nth1, hits give low values 1.01 | locus YDR069C, strain doa4, hits give low values 1.02 | locus YDR101C, strain arx1, hits give low values 1 | locus YDR137W, strain rgp1, hits give low values 0.994 | locus YDR150W, strain NUM1, hits give low values 1.02 | locus YDR159W, strain sac3, hits give low values 0.941 | locus YDR162C, strain NBP2, hits give low values 1.01 | locus YDR195W, strain ref2 1.01 | locus YDR297W, strain sur2, hits give low values 1 | locus YDR318W, strain mcm21, hits give low values 0.995 | locus YDR334W, strain swr1, hits give low values 0.993 | locus YDR335W, strain msn5, hits give low values 0.999 | locus YDR363W, strain ESC2, hits give low values 1 | locus YDR388W, hits give low values 1 | locus YDR392W, strain spt3, hits give low values 0.926 | locus YDR502C, strain sam2, hits give low values 0.998 | locus YEL003W, strain gim4, hits give low values 1.01 | locus YEL037C, strain rad23, hits give low values 1 | locus YEL061C, strain CIN8 (second series), hits give low values 0.997 | locus YEL061C, strain CIN8, hits give low values 1.02 | locus YER002W, strain NOP16, hits give low values 1 | locus YER015W, strain faa2, hits give low values 0.998 | locus YER016W, strain bim1, hits give low values 0.973 | locus YER110C, hits give low values 0.994 | locus YER111C, strain swi4, hits give low values 1 | locus YER155C, strain BEM2 (second series), hits give low values 1.02 | locus YER155C, strain BEM2, hits give low values 1.01 | locus YER167W, strain BCK2, hits give low values 1.01 | locus YFR010W, strain ubp6, hits give low values 1.02 | locus YGL078C, strain dbp3, hits give low values 1 | locus YGL086W, strain mad1, hits give low values 1 | locus YGL167C, strain pmr1, hits give low values 1 | locus YGL173C, strain kem1, hits give low values 1.02 | locus YGL227W, strain vid30, hits give low values 1 | locus YGL240W, strain doc1, hits give low values 1.03 | locus YGL248W, strain PDE1, hits give low values 1 | locus YGL253W, strain hxk2, hits give low values 0.977 | locus YGR078C, strain PAC10, hits give low values 1.01 | locus YGR135W, strain pre9, hits give low values 1 | locus YGR229C, strain SMI1, hits give low values 1.02 | locus YGR252W, strain gcn5, hits give low values 0.951 | locus YHR013C, strain ard1, hits give low values 0.971 | locus YHR027C, strain rpn1, hits give low values 0.993 | locus YHR030C, strain SLT2, hits give low values 1.02 and 1.01 | locus YHR079C, strain IRE1 (second series), hits give low values 0.995 | locus YHR079C, strain IRE1, hits give low values 1.01 | locus YHR094C, strain hxt1, hits give low values 1 | locus YHR129C, strain ARP1, hits give low values 1.01 | locus YHR142W, strain chs7, hits give low values 1.02 | locus YHR200W, strain rpn10, hits give low values 1 | locus YIL066C, strain RNR3, hits give low values 1.02 | locus YIL073C, strain SPO22, hits give low values 1.04 | locus YIL125W, strain kgd1, hits give low values 0.997 | locus YIR030C, strain dcg1, hits give low values 1 | locus YJL092W, strain hpr5, hits give low values 1.02 | locus YJL095W, strain BCK1 (second series), hits give low values 1.01 | locus YJL095W, strain BCK1, hits give low values 1.01 and 0.982 | locus YJL115W, strain asf1, hits give low values 0.985 | locus YJL129C, strain trk1, hits give low values 1.02 | locus YJL134W, strain LCB3, hits give low values 1.01 | locus YJL154C, strain vps35, hits give low values 1.01 | locus YJL164C, strain tpk1, hits give low values 0.98 | locus YJL166W, strain qcr8, hits give low values 1.03 | locus YJL168C, strain set2, hits give low values 0.998 | locus YJL187C, strain SWE1 (second series), hits give low values 1.03 | locus YJR043C, strain POL32, hits give low values 1 | locus YJR066W, strain TOR1, hits give low values 0.937
